Out of some 320,000 compounds screened, about 22,000 (6.9%) were called active. Another 27% or so got no clear call; they are omitted. The call rests on the fitted dose curve; in most records, active means well fitted inhibition curve with a large enough effect; inconclusive means small, poorly fitted or top-dose-only effect, or another doubt; inactive means no such curve, though single readings can be large or run the other way. The list comes from a sample in which actives are over-represented; it also holds similar structures and randomly drawn compounds. A call without a number means that no potency is given here.
assay: Primary qHTS for delayed death inhibitors of the malarial parasite plastid, 96 hour incubation; conditions: P. falciparum luciferase reporter growth; series mostly up to 28.7 µM
In short: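 Readout is luminescence from an integrated firefly luciferase in P. falciparum. Red cells, 2% hematocrit and 0.05% parasitemia final, were cultured with compound through two parasite generations (96 hours) at 37 C, 5% CO2.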
Potency means the concentration at half of the fitted maximal effect.

| SMILES | Potency |
| --- | --- |
| Cc1cc(SCc2c(F)cccc2Cl)nc(=O)[nH]1 | 11.7 µM (active) |
| COc1cc(NS(=O)(=O)c2ccc(NC(=S)NC(=O)c3ccc(Br)cc3)cc2)ncn1 | inactive |
| COc1ccc(N2C(=O)CN=C2Nc2cccc(C)c2C)cc1OC | inactive |
| O=C(NCCN1CCN(C(=O)c2cccc([N+](=O)[O-])c2)CC1)C(=O)NCc1ccc(Cl)cc1 | inactive |
| CCOC(=O)c1cc2ccccc2n1CC(=O)c1ccccc1 | inactive |
| O=C(OCCN=C1NS(=O)(=O)c2ccccc21)c1cccc([N+](=O)[O-])c1 | inactive |
| Cc1cc(-c2ccc(/C=N/n3cnnc3)o2)c([N+](=O)[O-])cc1C | inactive |
| CCOC(=O)C1CCN(c2ncnc3c2c(-c2ccccc2)cn3-c2ccc(C)cc2)CC1 | inactive |
| CCn1c(SCC(=O)NCC2CCCO2)nc2ccccc21 (stereo unspecified) | inactive |
| O=C(O)c1cccc2c1C(=O)N(C1CCCC1)C2 | inactive |
| Cc1ccccc1-n1nc(C)c2cc(C(=O)NC3CC3)sc21 | 5.22 µM (active) |
| O=c1[nH]c(SCc2cccc(F)c2)nc2ccccc12 | inactive |
| CC(C)Oc1ccc(C(CC(=O)N2CCOCC2)C(C)C)cc1 (stereo unspecified) | inactive |
| COC(=O)c1sc(SC)c(S(=O)(=O)C(C)C)c1N/N=C(\C#N)S(=O)(=O)c1ccccn1 | inactive |
| CCCc1nc2c(c(=O)c3ccccc3n2C)c(=O)n1C1CCCCCC1 | 14.7 µM (active) |
| COc1ccccc1OCCOc1ccc(/C=C2\C(=N)N3N=C(C)SC3=NC2=O)cc1 | inactive |
| COCCCNC(=O)C1CC(=O)N(c2ccc(C)cc2)C1 (stereo unspecified) | 11.7 µM (active) |
| O=C(NNC(=O)c1cc(S(=O)(=O)N2CCCCC2)ccc1Cl)c1ccccc1O | inactive |
| O=C1c2ccccc2NC(c2ccccc2O)N1NS(=O)(=O)c1ccccc1 (stereo unspecified) | inactive |
| O=C(OCC(=O)N1CCOCC1)c1ccc(N2CCOCC2)c([N+](=O)[O-])c1 | inactive |
| C[C@@H]1CC[C@@]2(OC1)O[C@H]1C[C@H]3[C@@H]4CC=C5C[C@@H](O)[C@H](O)C[C@]5(C)C4CC[C@]3(C)[C@H]1[C@@H]2C (stereo partly specified) | inactive |
| CC(NC(=O)COc1ccc(-c2ccccc2)cc1)C1CCCO1 (stereo unspecified) | inactive |
| COc1ccc(CC2(CO)CCN(Cc3cnn(C)c3)CC2)cc1 | inactive |
| COc1cc(SC)ccc1C(=O)NCCOc1ccccc1Cl | 0.738 µM (active) |
| Cc1ccc(S(=O)(=O)Nc2nc(N)n(-c3ccccc3)n2)cc1 | inactive |
| Cc1ccc(S(=O)(=O)N2CCCCC2)cc1NC(=O)c1cccnc1 | inactive |

| SMILES | Potency |
| --- | --- |
| CCN(CC)c1ccc(/C=N/NC(=O)CNC(=O)c2cccnc2)cc1 | inactive |
| Cc1ccc(C(=O)C(C)OC(=O)Cc2n[nH]c(=O)c3ccccc23)cc1C (stereo unspecified) | inactive |
| O=C1CCCCN1CCCC(=O)N1CCCC(Nc2ccc(F)cc2)C1 (stereo unspecified) | inactive |
| Cc1nc(COc2cccc(Cl)c2)sc1C(=O)/C=C/N(C)C | inactive |
| O=C(COC(=O)c1cccc(Cl)c1)NC1CCCCCCC1 | inactive |
| COc1ccc(N2CCC(N3CCN(C)C(CCO)C3)CC2)cc1 (stereo unspecified) | 14.7 µM (active) |
| O=C(NCCN1CCOCC1)/C(=C/c1ccc(F)cc1)NC(=O)c1ccccc1 | inactive |
| Cc1cc(C(=O)NC2CCN(Cc3ccccc3)CC2)n[nH]1 | inactive |
| COc1cc(C(=O)N/C(=C\c2cn(C)c3ccccc23)C(=O)N2CCOCC2)cc(OC)c1OC | inactive |
| Cc1cccc(-c2c(NC(=O)c3ccco3)oc3ccc(Cl)cc3c2=O)c1 | inactive |
| COc1ccc(F)cc1S(=O)(=O)NCC(c1ccc2c(c1)OCO2)N1CCN(C)CC1 (stereo unspecified) | inactive |
| Cc1ccc(S(=O)(=O)N2CCOCC2)cc1NC(=O)COC(=O)c1cnccn1 | inactive |
| C=CCNC(=S)N/N=C/c1ccc(OCc2ccccc2)cc1 | inactive |
| CC[N+](C)(CC)CCC[n+]1c(-c2ccccc2)c2cc(N)ccc2c2ccc(N)cc21 | 0.233 µM (active) |
| C=CC(COCc1ccccc1)N(Cc1ccccc1)S(=O)(=O)c1ccccc1Br (stereo unspecified) | 9.28 µM (active) |
| O=C(NCCc1ccccc1)C(=O)NCC1OCCN1S(=O)(=O)c1cccs1 (stereo unspecified) | inactive |
| CCCCCCCCCCOC(=O)Cn1c(COc2cccc(OC)c2)[n+](C)c2ccccc21 | 3.29 µM (active) |
| NCC(=O)c1cccc2ccc[n+]([O-])c12 | inactive |
| CCC(=C/c1sc2ccc3ccccc3c2[n+]1C)/C=C1\Sc2ccc3ccccc3c2N1C | 9.28 µM (active) |
| O=C(CN(Cc1ccc(Br)cc1)S(=O)(=O)c1ccccc1)NCc1ccncc1 | inactive |
| COc1cc2c(C(=O)O)c(C)n(C)c2c2ccccc12 | inactive |
| N#Cc1ccsc1NC(=O)CN1CCN(S(=O)(=O)c2cc(Cl)ccc2Cl)CC1 | 4.15 µM (active) |
| O=c1cc(N2CCN(Cc3ccccc3)CC2)c(-c2ccccc2)n[nH]1 | inactive |
| CN(C)N(C)C(=O)C(O)(c1ccccc1)c1ccccc1 | inactive |
| COc1ccc(Nc2ncnc3sc(-c4ccccc4)cc23)c(OC)c1 | inactive |
| CCS(=O)(=O)N1CCN(C(=O)c2cccs2)CC1 | 4.65 µM (active) |

| SMILES | Potency |
| --- | --- |
| O=C(O)c1ccc(N/N=C/c2cn(-c3ccccc3)nc2-c2cccs2)cc1 | 0.465 µM (active) |
| CN(Cc1ccccc1)C(=O)CCc1ccccc1 | inactive |
| O=C(NCCS(=O)(=O)N1CCN(c2ccccc2)CC1)c1ccco1 | inactive |
| O=C(Nc1nnc(Cc2ccc(Cl)cc2)s1)c1ccncc1 | inactive |
| O=C(C[n+]1ccccc1)N/N=C/c1ccc(O)cc1 | inactive |
| CC(C)CCN1CCN=C1N(C)C | inactive |
| COc1cc(CNCc2ccc3c(c2)OCO3)c([N+](=O)[O-])cc1OC | inactive |
| COc1ccccc1N(CC(=O)NC1CCCC1)C(=O)C1(C)CC(=O)N=C2C=CC(C)=CN21 (stereo unspecified) | inactive |
| O=C(COc1ccccc1)Nc1ccc(N2CCN(C(=O)c3cccs3)CC2)cc1 | inactive |
| Cc1c(Cl)c([N+](=O)[O-])nn1CCCC(=O)Nc1cc(Cl)ccc1Cl | inactive |
| Cc1c(S(=O)(=O)NCc2ccccc2)c(=O)n(C)c(=O)n1C | inactive |
| CCCOC(=O)CC1C(=O)NCCN1Cc1ccc(F)cc1 (stereo unspecified) | inactive |
| CC(C)NC(=O)CSc1nnc(COc2ccccc2Cl)o1 | inactive |
| CCCC(C)c1nnc(NC(=O)C2CC(=O)N(c3ccc(OCC)cc3)C2)s1 (stereo unspecified) | inactive |
| COC(=O)C1C(=O)c2c([nH]c(C(=O)OCCSC)c2C)CC1C (stereo unspecified) | 3.7 µM (active) |
| CCOC(=O)N1CCC(C(N)=O)CC1 | inactive |
| O=C(CSc1ccc(-c2ccccc2)nn1)NCC1CCCO1 (stereo unspecified) | inactive |
| C=CCOc1ccccc1NC(=O)CN1C(=O)CNC1=O | inactive |
| COc1cccc(-c2nc(CS(=O)(=O)CC(=O)NCCc3ccc(OC)c(OC)c3)c(C)o2)c1 | inactive |
| Cc1ccc(C(=O)NCC(=O)NCc2cc(=O)n(C)c(=O)n2C)cc1 | inactive |
| CCc1ccc(OCC2c3cc(OC)c(OC)cc3CCN2C(C)=O)cc1 (stereo unspecified) | inactive |
| Cc1occc1C(=O)NC1CCCN(Cc2ccc(CC(C)C)cc2)C1 (stereo unspecified) | inactive |
| Nc1ccc(C(=O)Nc2ccccc2N)cc1 | inactive |
| CCOC(=O)C1CCN(C(=O)Nc2ccc(Cl)cc2)CC1 | inactive |
| CCOc1ccc(NC(=O)CN(C)C(=O)CCSc2ccc(F)cc2)cc1OCC | inactive |
| CCCn1cc(SCC(N)=O)c2ccccc21 | inactive |

| SMILES | Potency |
| --- | --- |
| CC(C)(C)C1C/C(=C/c2ccco2)C(=O)/C(=C/c2ccco2)C1 (stereo unspecified) | 13.1 µM (active) |
| O=C(CSCc1ccccc1)Nc1ccccc1 | inactive |
| Cc1ccsc1C(=O)NC1CCCCC1C (stereo unspecified) | inactive |
| CN(CC(=O)Nc1c(Cl)cccc1Cl)C(=O)CNC(=O)C1CCCCC1 | inactive |
| Cc1ccc(OCCCC(=O)Nc2ccc3c(c2)OCCO3)cc1 | inactive |
| COc1ccc(N(CC(=O)NCC2CCCO2)C(=O)CCC(=O)Nc2nccs2)c(OC)c1 (stereo unspecified) | inactive |
| Cc1ccc(S(=O)(=O)c2c(N)n(C)c3nc4ccccc4nc23)cc1 | 0.928 µM (active) |
| CCCCCCOc1ccc(OC(=O)c2cccnc2)cc1 | inactive |
| CC(=O)c1cccc(CN2CCC(CO)(Cc3ccccc3)CC2)c1 | inactive |
| COc1ccccc1-n1c(CNC(=O)c2ccccc2)nnc1SCC(=O)Nc1nnc(C)s1 | inactive |
| O=C1NC(=O)C(CCc2ccccn2)(Cc2cccc(Cl)c2Cl)C(=O)N1c1ccc(Br)cc1 (stereo unspecified) | inactive |
| COc1ccc(Cn2c(=S)[nH]c3cc(C(=O)N4CCCCC4)ccc3c2=O)cc1 | inactive |
| O=C(CC1(O)C(=O)N(CN2CCOCC2)c2ccccc21)c1ccccc1 (stereo unspecified) | inactive |
| CCN1CCN(C(c2cccnc2)c2cc(Cl)c3cccnc3c2O)CC1 (stereo unspecified) | 10.4 µM (active) |
| COc1cccc(N2CCN(CC(=O)Nc3ccnn3C3CCCC3)CC2)c1 | inactive |
| COc1ccccc1CNC(=O)CSc1nc(=O)n(Cc2ccncc2)c2c1CCC2 | 14.7 µM (active) |
| COc1cccc(NC(=O)C2CCCN(c3ncnc4c3nc3n4CCCCC3)C2)c1 (stereo unspecified) | 8.28 µM (active) |
| COc1ccccc1CNS(=O)(=O)CC12CCC(CC1=O)C2(C)C (stereo unspecified) | inactive |
| NS(=O)(=O)c1ccc(CCNC(=O)c2nc(CS(=O)(=O)c3ccc(Cl)cc3)no2)cc1 | inactive |
| CCC(C)NC(=O)C1c2ccccc2C(=O)N1Cc1ccccc1 (stereo unspecified) | inactive |
| COc1ccc(C(=O)NC2CC(C)(C)Cc3c2cnn3-c2ccccc2C)o1 (stereo unspecified) | inactive |
| CCN(C(=O)c1cc([N+](=O)[O-])ccc1NCc1cccnc1)c1ccccc1 | inactive |
| Cc1cc(-c2ccc(S(=O)(=O)N3CCN(c4cccc(C(F)(F)F)c4)CC3)s2)on1 | 13.1 µM (active) |
